# Active and inactive are the calls of the source. How the source made its calls: active means hit-call score of the fitted dose curve at least 0.9, where 1 is the maximum; inactive means score below 0.9.
# How the values were obtained:
# Conditions in all cases: mRNA level, 48 h; actives raise or lower the signal
# CYP2C9 (gene 1559) = experiment: LTEA_HepaRG_CYP2C9: Life Technologies and Expression Analysis (LTEA) Assay for CYP2C9 using HepaRG (AID 2283484)
# Method in brief: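 CYP2C9 transcript level, quantified by TaqMan qRT-PCR against three housekeeping genes, was fitted bidirectionally relative to 0.5% DMSO. HepaRG cultures were treated 48 h, in duplicate, at eight half-log concentrations topping at 100 uM.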
# CYP2E1 (gene 1571) = experiment: LTEA_HepaRG_CYP2E1: Life Technologies and Expression Analysis (LTEA) Assay for CYP2E1 using HepaRG (AID 2283485)
# Method in brief: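 CYP2E1 transcript measured by Fluidigm qRT-PCR against three housekeeping genes in human HepaRG cells treated 48 h (top 100 uM, half-log steps, 0.5% DMSO vehicle). Gain or loss fitted relative to DMSO baseline.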
# CYP4A11 (gene 1579) = experiment: LTEA_HepaRG_CYP4A11: Life Technologies and Expression Analysis (LTEA) Assay for CYP4A11 using HepaRG (AID 2283486)
# Method in brief: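 Differentiated HepaRG cells, serum-free induction medium, exposed 48 h in duplicate to 8-point half-log series from 100 uM in 0.5% DMSO. CYP4A11 mRNA measured by qRT-PCR, normalized to ACTB, GAPDH, POLR2A; bidirectional fit versus DMSO.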
# [1] = read-out: Cytochrome P450 3A4 (Homo sapiens) (UniProt P08684); experiment: LTEA_HepaRG_CYP3A4: Life Technologies and Expression Analysis (LTEA) Assay for CYP3A4 using HepaRG (AID 2283487)
# Method in brief: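 HepaRG, 48 h exposure, 8-pt CRC from 100 uM (half-log), 0.5% DMSO, duplicates; serum-free induction medium. Readout: CYP3A4 mRNA, qRT-PCR, ACTB/GAPDH/POLR2A normalization. Bidirectional fit vs DMSO.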
# [2] = read-out: DNA damage-inducible transcript 3 (DDIT3), DDIT3 (gene 1649); experiment: LTEA_HepaRG_DDIT3: Life Technologies and Expression Analysis (LTEA) Assay for DNA damage-inducible transcript 3 (DDIT3) using HepaRG (AID 2283488)
# Method in brief: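 DDIT3 transcript was quantified by qRT-PCR with ACTB/GAPDH/POLR2A normalization after 48 h chemical treatment of differentiated HepaRG cells in 0.5% DMSO. Dosing was eight-point, half-log, top 100 uM, duplicate wells. Curves fitted bidirectionally versus DMSO.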
# [3] = read-out: Early growth response protein 1 (EGR1) transcription factor, EGR1 (gene 1958); experiment: LTEA_HepaRG_EGR1: Life Technologies and Expression Analysis (LTEA) Assay for Early growth response protein 1 (EGR1) transcription factor using HepaRG (AID 2283490)
# Method in brief: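 EGR1 transcript levels quantified by qRT-PCR (Fluidigm arrays) against three housekeeping genes after 48 h chemical exposure of HepaRG cells. Eight-point half-log series topping at 100 uM, 0.5% DMSO vehicle, analyzed for gain or loss.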
# [4] = read-out: Ezrin (EZR), EZR (gene 7430); experiment: LTEA_HepaRG_EZR: Life Technologies and Expression Analysis (LTEA) Assay for Ezrin (EZR) using HepaRG (AID 2283491)
# Method in brief: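 Read-out is EZR transcript level by qRT-PCR, normalized to three housekeeping genes and fitted bidirectionally against the DMSO control. Human HepaRG cells received test chemicals for 48 h at eight half-log concentrations up to 100 uM in 0.5% DMSO.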
# [5] = read-out: Cytochrome P450 3A7 (Homo sapiens) (UniProt P24462); experiment: LTEA_HepaRG_CYP3A7: Life Technologies and Expression Analysis (LTEA) Assay for CYP3A7 using HepaRG (AID 2283492)
# Method in brief: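 HepaRG cells plated 48 h, then dosed in serum-free induction medium for 48 h at 8 concentrations (top 100 uM, half-log steps, 0.5% DMSO). CYP3A7 mRNA by qRT-PCR, normalised to ACTB/GAPDH/POLR2A; bidirectional fit versus DMSO.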
# CYP3A5 (gene 1577) = experiment: LTEA_HepaRG_CYP3A5: Life Technologies and Expression Analysis (LTEA) Assay for CYP3A5 using HepaRG (AID 2283493)
# Method in brief: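 mRNA levels were quantified by qRT-PCR on Fluidigm arrays and normalized to three housekeeping genes. Differentiated HepaRG cells received 48 h exposure (top 100 uM, half-log steps, 0.5% DMSO vehicle, duplicate); bidirectional fitting versus DMSO.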
# [6] = read-out: Fatty Acid-Binding Protein 1 (FABP1), FABP1 (gene 2168); experiment: LTEA_HepaRG_FABP1: Life Technologies and Expression Analysis (LTEA) Assay for Fatty Acid-Binding Protein 1 (FABP1) using HepaRG (AID 2283494)
# Method in brief: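 FABP1 expression by TaqMan qRT-PCR, normalised to three housekeeping genes, in HepaRG cells after 48 h chemical treatment. Eight-point half-log series topping at 100 uM in 0.5% DMSO, duplicates; gain or loss fitted relative to vehicle.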
# [7] = read-out: Cytochrome P450 7A1 (Homo sapiens) (UniProt P22680); experiment: LTEA_HepaRG_CYP7A1: Life Technologies and Expression Analysis (LTEA) Assay for Cytochrome P450 7A1 (CYP7A1) using HepaRG (AID 2283496)
# Method in brief: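 HepaRG, 48 h exposure, 8-pt half-log series from 100 uM, 0.5% DMSO vehicle, duplicates. Readout: TaqMan qRT-PCR mRNA vs three housekeeping genes; bidirectional curve fit against DMSO baseline.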
# [8] = read-out: Glutathione S-Transferase (GSTA2), GSTA2 (gene 2939); experiment: LTEA_HepaRG_GSTA2: Life Technologies and Expression Analysis (LTEA) Assay for Glutathione S-Transferase (GSTA2) using HepaRG (AID 2283497)
# Method in brief: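 GSTA2 transcript levels came from Fluidigm TaqMan qRT-PCR normalized to three housekeeping genes, fitted in both directions against DMSO. HepaRG cultures received chemicals for 48 h in serum-free induction medium (0.5% DMSO), 8 half-log concentrations up to 100 uM, duplicate.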
# [9] = read-out: Glutamate-cysteine ligase catalytic (GCLC), GCLC (gene 2729); experiment: LTEA_HepaRG_GCLC: Life Technologies and Expression Analysis (LTEA) Assay for Glutamate-cysteine ligase catalytic (GCLC) using HepaRG (AID 2283498)
# Method in brief: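 Expression by TaqMan qRT-PCR, normalized to three housekeeping genes (ACTB, GAPDH, POLR2A), with up- or down-regulation fitted against DMSO. HepaRG cells dosed in duplicate for 48 h with 8 half-log concentrations up to 100 uM, vehicle 0.5% DMSO.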
# [10] = read-out: growth arrest and DNA damage 45 (GADD45G), GADD45G (gene 10912); experiment: LTEA_HepaRG_GADD45G: Life Technologies and Expression Analysis (LTEA) Assay for growth arrest and DNA damage 45 (GADD45G) using HepaRG (AID 2283499)
# Method in brief: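 Differentiated human HepaRG cells in serum-free induction medium were exposed for 48 h to 8 half-log concentrations up to 100 uM in 0.5% DMSO, in duplicate. GADD45G mRNA was measured by TaqMan qRT-PCR, normalised to ACTB, GAPDH and POLR2A, and fitted bidirectionally against DMSO.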
# [11] = read-out: Glutamate-cysteine ligase regulatory (GCLM), GCLM (gene 2730); experiment: LTEA_HepaRG_GCLM: Life Technologies and Expression Analysis (LTEA) Assay for Glutamate-cysteine ligase regulatory (GCLM) using HepaRG (AID 2283500)
# Method in brief: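 GCLM expression quantified by qRT-PCR, normalized to three housekeeping genes, after 48 h chemical treatment of HepaRG cells in duplicate at 8 concentrations (top 100 uM, half-log steps, 0.5% DMSO). Changes fitted both directions against vehicle.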
# [12] = read-out: Glutathione S-transferase M3 (GSTM3), GSTM3 (gene 2947); experiment: LTEA_HepaRG_GSTM3: Life Technologies and Expression Analysis (LTEA) Assay for Glutathione S-transferase M3 (GSTM3) using HepaRG (AID 2283501)
# Method in brief: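 Differentiated HepaRG cells in serum-free induction medium were exposed in duplicate for 48 h to 8 half-log concentrations up to 100 uM in 0.5% DMSO. GSTM3 mRNA was measured by TaqMan qRT-PCR, normalized to ACTB/GAPDH/POLR2A, and fitted bidirectionally versus DMSO.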
# [13] = read-out: Heat shock 70 kDa protein 1 (HSPA1A), gene 3303; experiment: LTEA_HepaRG_HSPA1A: Life Technologies and Expression Analysis (LTEA) Assay for Heat shock 70 kDa protein 1 (HSPA1A) using HepaRG (AID 2283502)
# Method in brief: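 HSPA1A expression measured by qRT-PCR with ACTB/GAPDH/POLR2A normalization; curves fitted in both directions relative to DMSO vehicle. Exposure: 48 h in HepaRG cells, duplicate 8-point half-log series from 100 uM, 0.5% DMSO, serum-free induction medium.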
# [14] = read-out: Hypoxia-inducible factor 1-alpha (Homo sapiens) (UniProt Q16665); experiment: LTEA_HepaRG_HIF1A: Life Technologies and Expression Analysis (LTEA) Assay for Hypoxia-inducible factor 1 (HIF1A) Trancription factor using HepaRG (AID 2283503)
# Method in brief: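 HIF1A transcript level read by qRT-PCR (ACTB, GAPDH, POLR2A normalization) after 48 h chemical exposure of HepaRG cultures. Eight half-log concentrations, top 100 uM, 0.5% DMSO vehicle, duplicates; bidirectional curve fit against DMSO baseline.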
# Sequence of Cytochrome P450 3A4 (Homo sapiens) (P08684 whole entry, looked up): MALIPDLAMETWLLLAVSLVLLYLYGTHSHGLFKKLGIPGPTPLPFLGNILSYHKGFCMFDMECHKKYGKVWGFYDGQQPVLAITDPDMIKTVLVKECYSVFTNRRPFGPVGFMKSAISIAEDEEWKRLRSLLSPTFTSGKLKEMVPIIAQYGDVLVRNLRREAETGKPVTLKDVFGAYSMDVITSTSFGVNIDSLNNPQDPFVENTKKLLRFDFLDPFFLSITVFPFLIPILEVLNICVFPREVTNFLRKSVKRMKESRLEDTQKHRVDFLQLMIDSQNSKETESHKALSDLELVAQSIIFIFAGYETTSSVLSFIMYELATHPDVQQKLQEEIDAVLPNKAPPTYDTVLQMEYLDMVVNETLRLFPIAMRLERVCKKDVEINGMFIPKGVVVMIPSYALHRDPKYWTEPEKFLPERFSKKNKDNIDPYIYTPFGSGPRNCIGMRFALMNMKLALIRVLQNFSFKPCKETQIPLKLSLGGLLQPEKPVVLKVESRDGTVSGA
# Sequence of Hypoxia-inducible factor 1-alpha (Homo sapiens) (Q16665 whole entry, looked up): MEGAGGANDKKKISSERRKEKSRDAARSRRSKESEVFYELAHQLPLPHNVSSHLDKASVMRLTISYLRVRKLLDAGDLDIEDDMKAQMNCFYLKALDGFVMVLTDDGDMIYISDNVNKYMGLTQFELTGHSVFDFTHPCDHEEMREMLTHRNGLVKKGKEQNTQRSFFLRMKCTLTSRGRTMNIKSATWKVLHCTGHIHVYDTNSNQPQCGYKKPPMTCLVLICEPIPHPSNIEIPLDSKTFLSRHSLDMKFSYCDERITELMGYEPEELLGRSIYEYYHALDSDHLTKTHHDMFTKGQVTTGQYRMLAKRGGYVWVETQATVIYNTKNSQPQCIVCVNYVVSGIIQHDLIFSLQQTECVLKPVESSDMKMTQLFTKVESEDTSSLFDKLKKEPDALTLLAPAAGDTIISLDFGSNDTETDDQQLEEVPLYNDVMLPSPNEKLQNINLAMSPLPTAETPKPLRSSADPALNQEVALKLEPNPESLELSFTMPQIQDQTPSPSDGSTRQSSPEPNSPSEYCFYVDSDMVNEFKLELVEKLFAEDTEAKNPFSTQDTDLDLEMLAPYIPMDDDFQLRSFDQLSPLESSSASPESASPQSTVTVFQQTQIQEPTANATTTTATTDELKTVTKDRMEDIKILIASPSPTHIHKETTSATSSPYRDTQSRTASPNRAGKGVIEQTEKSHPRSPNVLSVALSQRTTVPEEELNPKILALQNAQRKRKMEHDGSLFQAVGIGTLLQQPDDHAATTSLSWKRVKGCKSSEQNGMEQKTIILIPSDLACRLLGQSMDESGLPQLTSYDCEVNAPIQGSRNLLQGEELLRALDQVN
# Sequence of Cytochrome P450 3A7 (Homo sapiens) (P24462 whole entry, looked up): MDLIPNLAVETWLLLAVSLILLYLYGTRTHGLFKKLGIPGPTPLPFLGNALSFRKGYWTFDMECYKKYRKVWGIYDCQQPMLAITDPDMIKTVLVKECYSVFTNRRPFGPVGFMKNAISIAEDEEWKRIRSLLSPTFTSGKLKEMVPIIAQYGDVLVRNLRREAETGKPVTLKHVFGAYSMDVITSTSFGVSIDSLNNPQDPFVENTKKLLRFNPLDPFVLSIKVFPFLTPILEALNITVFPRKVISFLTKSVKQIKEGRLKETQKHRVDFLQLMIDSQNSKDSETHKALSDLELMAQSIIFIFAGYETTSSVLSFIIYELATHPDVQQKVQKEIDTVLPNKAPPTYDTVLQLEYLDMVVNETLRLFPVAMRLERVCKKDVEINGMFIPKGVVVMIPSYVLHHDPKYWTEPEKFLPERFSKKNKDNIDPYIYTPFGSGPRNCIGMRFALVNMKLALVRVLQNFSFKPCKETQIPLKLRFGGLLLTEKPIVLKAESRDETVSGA
smiles,measurement,setting,value
CC(COc1ccc(Oc2ccccc2)cc1)Oc1ccccn1 (centres undefined),outcome,CYP2C9 (gene 1559),inactive
same,AC50,CYP2E1 (gene 1571),35.7 µM (active)
same,AC50,CYP4A11 (gene 1579),12.5 µM (active)
same,AC50,[1],11.8 µM (active)
same,outcome,[2],inactive
same,outcome,[3],inactive
same,outcome,[4],inactive
same,outcome,[5],inactive
same,outcome,CYP3A5 (gene 1577),inactive
same,outcome,[6],inactive
same,AC50,[7],19.9 µM (active)
same,outcome,[8],inactive
same,outcome,[9],inactive
same,outcome,[10],inactive
same,outcome,[11],inactive
same,outcome,[12],inactive
same,outcome,[13],inactive
same,outcome,[14],inactive
CNC(=O)Oc1cccc2c1OC(C)(C)O2,outcome,CYP2C9 (gene 1559),inactive
same,outcome,CYP2E1 (gene 1571),inactive
same,outcome,CYP4A11 (gene 1579),inactive
same,outcome,[1],inactive
same,outcome,[2],inactive
same,outcome,[3],inactive
same,outcome,[4],inactive
same,outcome,[5],inactive
same,outcome,CYP3A5 (gene 1577),inactive
same,outcome,[6],inactive
same,outcome,[7],inactive
same,outcome,[8],inactive
same,outcome,[9],inactive
same,outcome,[10],inactive
same,outcome,[11],inactive
same,outcome,[12],inactive
same,outcome,[13],inactive
same,outcome,[14],inactive
CCc1cnc(C2=NC(C)(C(C)C)C(=O)N2)c(C(=O)O)c1 (centres undefined),outcome,CYP2C9 (gene 1559),inactive
same,outcome,CYP2E1 (gene 1571),inactive
same,outcome,CYP4A11 (gene 1579),inactive
same,outcome,[1],inactive
same,outcome,[2],inactive
same,outcome,[3],inactive
same,outcome,[4],inactive
same,outcome,[5],inactive
same,outcome,CYP3A5 (gene 1577),inactive
same,outcome,[6],inactive
same,outcome,[7],inactive
same,outcome,[8],inactive
same,outcome,[9],inactive
same,outcome,[10],inactive
same,outcome,[11],inactive
same,outcome,[12],inactive
same,outcome,[13],inactive
same,outcome,[14],inactive

# From PubChem BioAssay (EPA / NIEHS)
